Data: PubChem BioAssay (NCI)
The panel holds about 79,000 compounds, 15% with a hit somewhere; the sample as a whole holds those more often. Activity calls are given as the source filed them. No stated cut-off is given here; in the data, active means growth inhibition above about 70%; inactive means the rest.

How the values were obtained:
[1] = NCI Yeast Anticancer Drug Screen. Data for the wt1 strain (AID 149);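 further: 0% = growth of vehicle-treated wt1 cultures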; conditions: S. cerevisiae wt1 strain (SPY 50644) growth inhibition, hits give high values
Procedure, shortened: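 wt1 yeast, compound-treated; % growth inhibition vs vehicle control.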

[2] = NCI Yeast Anticancer Drug Screen. Data for the rad50EPP+ strain (AID 151);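 further: 0% = growth of vehicle-treated control cultures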; conditions: S. cerevisiae rad50 mutant strain, hits give high values
Procedure, shortened: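 Measured: growth inhibition of rad50EPP+ yeast. Reference: vehicle-treated controls. Screen uses strains with defined genetic alterations in DNA damage repair or cell cycle control.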

[3] = NCI Yeast Anticancer Drug Screen. Data for the mgt1 strain (AID 153); conditions: S. cerevisiae mgt1 mutant growth inhibition, hits give high values
Procedure, shortened: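 Compounds were applied to mgt1 mutant yeast, and growth was then compared against vehicle-treated control cultures to give percent inhibition.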

[4] = NCI Yeast Anticancer Drug Screen. Data for the rad50 strain (AID 155);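 further: 0% = growth of vehicle-only cultures of the same strain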; conditions: S. cerevisiae rad50 strain growth inhibition, hits give high values
Procedure, shortened: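 Genetically altered yeast (DNA repair pathway); compound treatment; growth inhibition vs vehicle ctrl.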

[5] = NCI Yeast Anticancer Drug Screen. Data for the mec2-1 strain (AID 157); conditions: S. cerevisiae mec2-1 strain, hits give high values
Procedure, shortened: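 Compounds were applied to mec2-1 yeast cells. Their growth was then compared with that of vehicle-treated cultures to give growth inhibition.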

[6] = NCI Yeast Anticancer Drug Screen. Data for the rad14 strain (AID 159);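 further: 0% = growth of vehicle-treated control cultures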; conditions: S. cerevisiae rad14 strain growth inhibition, hits give high values
Procedure, shortened: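 Test compounds were applied to a repair-deficient yeast strain. Its growth was then compared with that of cultures given vehicle alone, and inhibition was expressed relative to those controls.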

[7] = NCI Yeast Anticancer Drug Screen. Data for the sgs1 mgt1 strain (AID 161);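 further: 0% = growth of cultures given vehicle only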; conditions: S. cerevisiae sgs1 mgt1 strain, hits give high values
Procedure, shortened: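 This yeast growth screen uses a strain with defined DNA-repair lesions; compound-treated growth is compared with vehicle-treated growth.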

[8] = NCI Yeast Anticancer Drug Screen. Data for the CLN2oe strain (AID 163);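 further: 0% = growth of vehicle-only control cultures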; conditions: S. cerevisiae CLN2oe strain, hits give high values
Procedure, shortened: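 Cells of an engineered yeast line with disturbed cell-cycle regulation are treated with compound. Inhibition of growth is then calculated relative to the vehicle-treated reference.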

[9] = NCI Yeast Anticancer Drug Screen. Data for the cln2 rad14 strain (AID 165);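 further: 0% = growth equal to vehicle treated cultures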; conditions: S. cerevisiae cln2 rad14 strain, hits give high values
Procedure, shortened: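 Strain: cln2 rad14 yeast, altered in cell cycle control and DNA damage repair. Read-out: growth inhibition vs vehicle.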

[10] = NCI Yeast Anticancer Drug Screen. Data for the wt2 strain (AID 169);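 further: 0% = growth of vehicle-treated yeast cultures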; conditions: S. cerevisiae wt2 strain growth inhibition, hits give high values
Procedure, shortened: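 Growth of compound-treated yeast is measured and expressed as inhibition relative to vehicle-only controls.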

[11] = NCI Yeast Anticancer Drug Screen. Data for the mlh1 strain (AID 171);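 further: 0% = growth of vehicle-treated control cultures of the same strain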; conditions: S. cerevisiae mlh1 strain growth inhibition, hits give high values
Procedure, shortened: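 Test agents were incubated with yeast bearing a defined DNA damage repair or cell cycle control alteration; values are growth inhibition normalised to vehicle-treated cultures.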

[12] = NCI Yeast Anticancer Drug Screen. Data for the sgs1 strain (AID 173);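 further: 0% = growth of vehicle-only control cultures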; conditions: S. cerevisiae sgs1 mutant, hits give high values
Procedure, shortened: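 Strain with an altered DNA repair or cell cycle pathway exposed to compound. Growth then measured. Value = inhibition versus vehicle control.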

[13] = NCI Yeast Anticancer Drug Screen. Data for the rad18 strain (AID 177); conditions: S. cerevisiae rad18 mutant growth inhibition, hits give high values
Procedure, shortened: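 DNA-repair-defective yeast; compound treatment; growth inhibition scored against vehicle.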

[14] = NCI Yeast Anticancer Drug Screen. Data for the bub3 strain (AID 167); conditions: S. cerevisiae bub3 mutant strain, hits give high values
Procedure, shortened: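 Yeast carrying a defined mutation is treated with each compound, and growth is compared with that of vehicle-exposed cells to give inhibition.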

[15] = NCI Yeast Anticancer Drug Screen. Data for the mlh1 rad18 strain (AID 175); conditions: S. cerevisiae mlh1 rad18 strain growth inhibition, hits give high values
Procedure, shortened: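 A repair-deficient yeast strain is exposed to test compound, and growth is scored relative to vehicle-treated controls.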

[16] = at 5.0 µM (retest, dose inferred, filed as 0.5)
[17] = at 50.0 µM (retest, dose inferred, filed as 5.0)

Measured: growth inhibition

CCOC(=O)/C=C1\CCCn2c1ncc(C(=O)OCC)c2=O
active: [5]; at 50.0 µM 77% | [7]; at 50.0 µM 81.7%
inactive: [1]; at 1.2 µM 2% | [1]; at 3.7 µM 5% | [1]; at 11.0 µM 6% | [1]; at 33.0 µM 10% | [1]; at 100.0 µM 17% | [2]; at 1.2 µM -1% | [2]; at 3.7 µM -2% | [2]; at 11.0 µM -2% | [2]; at 33.0 µM -4% | [2]; at 100.0 µM -1% | [3]; at 1.2 µM 3% | [3]; at 3.7 µM 2% | [3]; at 11.0 µM 6% | [3]; at 33.0 µM -2% | [3]; at 100.0 µM 26% | [4]; at 1.2 µM -1% | [4]; at 3.7 µM -8% | [4]; [16] 8% | [4]; at 11.0 µM -3% | [4]; at 33.0 µM 20% | [4]; [17] 30% | [4]; at 50.0 µM 69.5% | [4]; at 100.0 µM 31% | [5]; at 1.2 µM 3% | [5]; at 3.7 µM 4% | [5]; [16] -5% | [5]; at 11.0 µM 7% | [5]; at 33.0 µM 17% | [5]; [17] 42% | [5]; at 100.0 µM 32% | [6]; at 1.2 µM 4% | [6]; at 3.7 µM 2% | [6]; at 11.0 µM 7% | [6]; at 33.0 µM 12% | [6]; at 100.0 µM 18% | [7]; [16] 4% | [7]; [17] 9% | [8]; at 1.2 µM 3% | [8]; at 3.7 µM 4% | [8]; at 11.0 µM 7% | [8]; at 33.0 µM 12% | [8]; at 100.0 µM 13% | [9]; [16] -25% | [9]; [17] 24% | [9]; at 50.0 µM 55.7% | [10]; at 1.2 µM 1% | [10]; at 3.7 µM 2% | [10]; at 11.0 µM 4% | [10]; at 33.0 µM 11% | [10]; at 100.0 µM 28% | [11]; at 1.2 µM 2% | [11]; at 3.7 µM 3% | [11]; at 11.0 µM 8% | [11]; at 33.0 µM 15% | [11]; at 100.0 µM 38% | [12]; at 1.2 µM 3% | [12]; at 3.7 µM 5% | [12]; at 11.0 µM 6% | [12]; at 33.0 µM 24% | [12]; at 100.0 µM 51% | [13]; at 1.2 µM 1% | [13]; at 3.7 µM 5% | [13]; at 11.0 µM 14% | [13]; at 33.0 µM 30% | [13]; at 100.0 µM 55%

O=c1[nH]c(=O)n(CCCO)cc1F
active: [7]; [17] 76%
inactive: [1]; at 1.2 µM -32% | [1]; at 3.7 µM 0% | [1]; at 11.0 µM -9% | [1]; at 33.0 µM 4% | [1]; at 100.0 µM -4% | [2]; at 1.2 µM -14% | [2]; at 3.7 µM -7% | [2]; at 11.0 µM -9% | [2]; at 33.0 µM -10% | [2]; at 100.0 µM -2% | [3]; at 1.2 µM -13% | [3]; at 3.7 µM -31% | [3]; at 11.0 µM -24% | [3]; at 33.0 µM -33% | [3]; at 100.0 µM -18% | [4]; at 1.2 µM -21% | [4]; at 3.7 µM -11% | [4]; [16] 42% | [4]; at 11.0 µM -10% | [4]; at 33.0 µM -12% | [4]; [17] 44% | [4]; at 50.0 µM 34.4% | [4]; at 100.0 µM -13% | [5]; at 1.2 µM -36% | [5]; at 3.7 µM -27% | [5]; [16] 24% | [5]; at 11.0 µM -41% | [5]; at 33.0 µM -33% | [5]; [17] 20% | [5]; at 50.0 µM -38.6% | [5]; at 100.0 µM -23% | [6]; at 1.2 µM -29% | [6]; at 3.7 µM -19% | [6]; at 11.0 µM -20% | [6]; at 33.0 µM -26% | [6]; at 100.0 µM -30% | [7]; [16] 58% | [7]; at 50.0 µM -33.4% | [9]; [16] 13% | [9]; [17] 26% | [9]; at 50.0 µM -8.55% | [14]; at 1.2 µM -14% | [14]; at 3.7 µM -22% | [14]; [16] 20% | [14]; at 11.0 µM -22% | [14]; at 33.0 µM -37% | [14]; [17] 15% | [14]; at 50.0 µM -26.6% | [14]; at 100.0 µM -21% | [11]; at 1.2 µM -30% | [11]; at 3.7 µM -15% | [11]; at 11.0 µM -19% | [11]; at 33.0 µM -15% | [11]; at 100.0 µM -19% | [12]; at 1.2 µM -27% | [12]; at 3.7 µM -16% | [12]; at 11.0 µM -24% | [12]; at 33.0 µM -3% | [12]; at 100.0 µM -11% | [15]; [16] 47% | [15]; [17] 45% | [15]; at 50.0 µM -41.3% | [13]; at 1.2 µM -18% | [13]; at 3.7 µM -6% | [13]; at 11.0 µM -4% | [13]; at 33.0 µM 13% | [13]; at 100.0 µM 42%
